Experimental data taken from PubChem BioAssay (NCI).
The panel holds about 79,000 compounds, 15% with a hit somewhere; the sample as a whole holds those more often. Unmarked numbers belong to inactive results. The source made the active and inactive calls. No stated cut-off is given here; in the data, active means growth inhibition above about 70%; inactive means the rest.

Assays:
[1] = NCI Yeast Anticancer Drug Screen. Data for the rad50 strain (AID 155);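 further: 0% = growth of vehicle-only cultures of the same strain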; conditions: S. cerevisiae rad50 strain growth inhibition; at 50.0 µM; stronger effect = higher value
How it was run: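 Relative growth inhibition (compound vs vehicle) was measured in yeast with a defined repair-gene alteration.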

[2] = NCI Yeast Anticancer Drug Screen. Data for the mec2-1 strain (AID 157); conditions: S. cerevisiae mec2-1 strain, at 50.0 µM, stronger effect = higher value
How it was run: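 Using mec2-1 yeast: add compound, measure growth, express inhibition versus vehicle-treated cultures.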

[3] = NCI Yeast Anticancer Drug Screen. Data for the sgs1 mgt1 strain (AID 161);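 further: 0% = growth of cultures given vehicle only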; conditions: S. cerevisiae sgs1 mgt1 strain, at 50.0 µM, stronger effect = higher value
How it was run: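 Yeast cells carrying a defined DNA-repair defect were exposed to test compounds. Growth inhibition was measured relative to vehicle-treated controls.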

[4] = NCI Yeast Anticancer Drug Screen. Data for the cln2 rad14 strain (AID 165);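 further: 0% = growth equal to vehicle treated cultures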; conditions: S. cerevisiae cln2 rad14 strain, at 50.0 µM, stronger effect = higher value
How it was run: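 Yeast strain cln2 rad14, bearing defects in cell cycle control and DNA repair, serves as the test system; values reflect growth inhibition compared with vehicle.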

[5] = NCI Yeast Anticancer Drug Screen. Data for the bub3 strain (AID 167); conditions: S. cerevisiae bub3 mutant strain, at 50.0 µM, stronger effect = higher value
How it was run: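 Screening used yeast with an engineered genetic alteration affecting cell cycle control. Compound-exposed cultures were compared with vehicle cultures, and reduced growth was taken as inhibition.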

[6] = NCI Yeast Anticancer Drug Screen. Data for the mlh1 rad18 strain (AID 175); conditions: S. cerevisiae mlh1 rad18 strain growth inhibition; at 50.0 µM; stronger effect = higher value
How it was run: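 Steps: expose repair-defective yeast to compound; measure growth; express inhibition against vehicle-treated controls.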

Compound | growth inhibition [1] | growth inhibition [2] | growth inhibition [3] | growth inhibition [4] | growth inhibition [5] | growth inhibition [6]
COc1ccc2nccc(Cl)c2c1 | 12.2% | 12.3% | 1.6% | -6.55% | 15.2% | 6.45%
Cc1ccc(OCC2OC(n3cnc4c(N(C)C)nc(Br)nc43)CC2Oc2ccc(C)cc2)cc1 (stereo unspecified) | 17.5% | -4.8% | 13.1% | 12.6% | 2.45% | -17%
Cc1ccc2c(c1)[nH]c(=S)n2C=C1C(=O)CC(C)(C)CC1=O | -40% | -63.3% | -33.8% | 9.05% | -21.6% | -9.25%
CC1=C(CN(CC(=O)O)CC(=O)O)C(=O)C(C(C)C)=C/C1=C(\c1ccccc1S(=O)(=O)O)c1cc(C(C)C)c(O)c(CN(CC(=O)O)CC(=O)O)c1C | -3.55% | -24.8% | 11.4% | 4.2% | 0.75% | -8.7%
CC(C)OC(=O)c1cc(N)ccc1Cl | 29.1% | 23.4% | 17.4% | 2.45% | 38.4% | 34%
O=S(=O)(O)c1cc(N=Nc2cc(S(=O)(=O)O)c3ccccc3c2O)ccc1/C=C/c1ccc(N=Nc2cc(S(=O)(=O)O)c3ccccc3c2O)cc1S(=O)(=O)O | 34% | 36% | 17.6% | 13.7% | 45.9% | 42.6%
O=C(COc1ccc(Cl)c(Cl)c1)Nc1cccc(C(=O)CCl)c1 | 36.6% | 50% | 45.5% | 9.1% | 81.3% (active) | 62.8%
S=c1[nH]nc2nc3c4ccccc4c4ccccc4c3nn12 | 53.7% | 22.8% | 10.3% | 14.2% | 21.2% | 25.7%
COc1cc(O)c(O)cc1C(C)(C)C | 35.9% | 24.6% | 45.4% | -11.7% | 36.5% | -1.25%
Cn1c(=O)c2[nH]c(SCCc3ccccc3)nc2n(C)c1=O | 0.65% | 0.05% | 6.15% | -39.1% | 10.3% | -2.75%
O=c1[nH]c(=O)n(C2OC(CO)C(O)C2O)cc1I (stereo unspecified) | -10.2% | -9.95% | -6.9% | 15.2% | 5.6% | -13.8%
CCCCCCCS(=O)(=O)CCCCC(=O)O | -17.4% | -5.85% | -7% | -3.35% | 6.7% | -9.5%
Nc1nnc(-c2ccc(Cl)cc2)o1 | 21.3% | -1.8% | 21.2% | 1.1% | 0.05% | 5.8%
N#CCCN(C1=NN(C(=O)CC(=O)Nc2ccc(Cl)cc2)C(c2ccccc2)C1)c1ccc(Cl)cc1 (stereo unspecified) | 14.3% | -13.7% | -17.6% | 10.7% | -5.55% | -8.35%
O=C1CSC(=S)N1N1C(=O)CSC1=S | -24.8% | -7.8% | -21.5% | -12.3% | 5.55% | -12.4%
CC(=O)OCC(OC(C)=O)C(OC1OC(COC(C)=O)C(OC(C)=O)C(OC(C)=O)C1OC(C)=O)C(OC(C)=O)c1cnn(-c2ccccc2)n1 (stereo unspecified) | -10.7% | -0.1% | -8.15% | -19.4% | -2.65% | -5.75%
CC(=O)Oc1cc2c(cc1OC(C)=O)C1(C)CCC2(C)c2cc(OC(C)=O)c(OC(C)=O)cc21 | 1.6% | 0.2% | 3.6% | 9.55% | -2.7% | 14.3%
C(=N\OCCc1ccccc1)/c1ccccn1 | -14.7% | -33.1% | -8.95% | -25.3% | 9.7% | 4%

Compound | growth inhibition [1] | growth inhibition [2] | growth inhibition [3] | growth inhibition [4] | growth inhibition [5] | growth inhibition [6]
C[N+]([O-])(C/C=C/c1ccccc1)c1ccccc1 (stereo unspecified) | -3.25% | -2.3% | -2.65% | 5.45% | -29.1% | -2.7%
Cc1ccc(OCC(=O)C2CSc3ccc(Cl)cc32)cc1 (stereo unspecified) | 67.8% | 33% | 26.4% | 70.6% (active) | 75.7% (active) | 73.5% (active)
O=C(Nc1ccccc1)N1CC2(CN1)CNN(C(=O)Nc1ccccc1)C2 | -3.35% | -3.25% | 15.7% | -8% | -3.35% | -9.75%
COCC1OCCN1C (stereo unspecified) | 12.7% | 7.75% | -10% | 17.4% | 5.65% | -32.1%
CCOC(=O)C1CCC(=O)C(CC)=C1C (stereo unspecified) | -6.8% | -40.3% | 8.5% | -1.85% | -6.5% | -6.5%
CCN(CC)c1ccc2c(c1)Cc1ccccc1-2 | 25.8% | 1.15% | 9.2% | 4.4% | -18.9% | -5.65%
Cn1ccc2c(C(=O)c3ccccc3)cccc2c1=O | 7.75% | -5.7% | -4.75% | 9.7% | 0.5% | -10.5%
Cn1c2ccccc2c2nc3ccccc3c(Cl)c21 | -43.5% | -12.8% | -49.9% | -12.9% | -39.9% | -31.9%
CCOC(=O)c1ccc(Nc2nc3ccccc3o2)cc1 | 5% | -7.6% | 9.05% | -14.2% | -0.95% | 1.7%
COC(=O)c1c2c(cc3c1CC1(Cc4cc5c(c(C=O)c4C1)CCC5)C3)CCC2 (stereo unspecified) | -50.6% | -23.4% | 8.25% | 1.55% | 14.4% | 4.8%
CC1=C(CO)C(=O)O[C@@H]([C@@H](C)[C@H]2CC[C@H]3[C@@H]4C[C@H]5O[C@]56[C@@H](O)C=CC(=O)[C@]6(C)[C@H]4CC[C@]23C)C1 | 86.2% (active) | 89.2% (active) | 86.5% (active) | 83.3% (active) | 89.7% (active) | 85% (active)
C/C=C/C(=O)OCCCCCCCCCCCC | -41.1% | -39% | -18.8% | -16.8% | -15.6% | -39.8%
Clc1ccccc1C(Nc1nc2ccccc2s1)Nc1nc2ccccc2s1 | 13.3% | 0.8% | -10.9% | 4.65% | -2% | 17.4%
COC1C(=O)OC(=O)C1OC (stereo unspecified) | -73% | -15.1% | -1.05% | -24.7% | -8.55% | 14.9%
c1csc(-c2cc(-c3ccsc3)c(-c3ccsc3)s2)c1 | -37.5% | -48.4% | -33.6% | -5.35% | -15.9% | -8.6%
CCOC(=O)Cn1c(=O)n(C)c(=O)c2[nH]cnc21 | 28.7% | -27.1% | 17.4% | 15.1% | 22.5% | 28.5%
N#Cc1c(N)nc(Nc2cccc3ccccc23)c(C#N)c1C#N | 37.7% | 29.7% | 29.1% | 39.9% | 29.4% | 36.8%
CCn1c(C)nc([N+](=O)[O-])c1Sc1ncc[nH]1 | -7.8% | 0.7% | -11.4% | 27.8% | 10.2% | -3.35%
